Source: the supplement of paper PMC10849652
About 7,900 targets were measured; listed, in parts, are those with a hit and a random draw of the rest. About 0.6% of all pairs of compound and target were hits.

compound: CCn1c(C(=O)N(C2CC2)C2CC2)cc2c3c(ncn3C)c(Nc3cc(C)n(C)n3)nc21; test: log2 fold change, soluble protein after heating vs DMSO (PISA); higher = thermal stabilisation; K562 cells, 10 uM, 30 min; active = over 0.2 and 3.5 SD of the protein, either way, in both replicates (recomputed)
In short: (§1)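 Quantification of soluble protein used TMTpro 16plex LC-MS/MS, with channel sums equalised. Samples were the supernatant after 21,000xg for 90 min of pooled aliquots from K562 cells (2×10^6 cells/mL) treated with 10 μM compound for 30 min, heated for 3 min over 48°C-58°C, and extracted in PBS with 0.5% NP-40 at 4°C. Values, from duplicates, describe thermal stability against control samples on a log2 fold-change scale.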

Sequence of UniProt O60934 (O60934 whole entry, looked up): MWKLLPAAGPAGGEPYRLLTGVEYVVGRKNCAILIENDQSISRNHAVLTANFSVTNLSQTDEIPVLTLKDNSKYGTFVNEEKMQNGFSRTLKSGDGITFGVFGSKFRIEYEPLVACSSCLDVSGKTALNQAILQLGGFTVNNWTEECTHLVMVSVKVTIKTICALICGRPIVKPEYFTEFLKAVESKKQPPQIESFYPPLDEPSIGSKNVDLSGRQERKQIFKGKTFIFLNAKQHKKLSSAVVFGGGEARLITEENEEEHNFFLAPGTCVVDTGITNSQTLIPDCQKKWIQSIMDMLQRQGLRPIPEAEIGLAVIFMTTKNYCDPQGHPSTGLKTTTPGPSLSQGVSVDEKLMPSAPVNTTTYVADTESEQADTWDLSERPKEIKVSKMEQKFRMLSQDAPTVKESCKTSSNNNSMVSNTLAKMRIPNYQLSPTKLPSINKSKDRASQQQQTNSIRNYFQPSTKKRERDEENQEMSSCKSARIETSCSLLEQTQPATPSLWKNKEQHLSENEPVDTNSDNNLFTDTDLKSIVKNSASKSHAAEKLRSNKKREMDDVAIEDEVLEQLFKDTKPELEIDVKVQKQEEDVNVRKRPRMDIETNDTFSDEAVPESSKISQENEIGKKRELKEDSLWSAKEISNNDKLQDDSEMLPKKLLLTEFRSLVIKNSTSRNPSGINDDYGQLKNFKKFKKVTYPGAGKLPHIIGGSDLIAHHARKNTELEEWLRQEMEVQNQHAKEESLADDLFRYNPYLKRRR
Sequence of UniProt Q14978 (Q14978 whole entry, looked up): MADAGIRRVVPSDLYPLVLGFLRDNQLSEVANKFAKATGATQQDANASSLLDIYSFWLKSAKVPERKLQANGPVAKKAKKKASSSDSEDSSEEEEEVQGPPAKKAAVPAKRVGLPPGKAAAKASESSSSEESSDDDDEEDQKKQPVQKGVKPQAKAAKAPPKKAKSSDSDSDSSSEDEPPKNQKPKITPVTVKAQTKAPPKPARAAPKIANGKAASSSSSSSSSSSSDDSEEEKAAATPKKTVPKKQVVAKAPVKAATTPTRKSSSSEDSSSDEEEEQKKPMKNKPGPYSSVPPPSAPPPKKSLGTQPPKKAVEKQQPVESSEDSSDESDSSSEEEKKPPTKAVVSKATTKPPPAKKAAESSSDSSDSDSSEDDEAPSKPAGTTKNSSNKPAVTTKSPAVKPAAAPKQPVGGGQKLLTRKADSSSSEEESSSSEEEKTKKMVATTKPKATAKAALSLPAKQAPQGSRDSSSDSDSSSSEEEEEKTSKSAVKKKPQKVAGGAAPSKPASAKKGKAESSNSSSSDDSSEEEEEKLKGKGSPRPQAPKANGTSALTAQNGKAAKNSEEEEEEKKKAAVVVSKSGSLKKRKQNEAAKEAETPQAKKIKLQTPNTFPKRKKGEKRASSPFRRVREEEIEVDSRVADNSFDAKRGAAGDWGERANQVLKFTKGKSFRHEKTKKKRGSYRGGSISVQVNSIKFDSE
Sequence of UniProt P46087 (P46087 whole entry, looked up): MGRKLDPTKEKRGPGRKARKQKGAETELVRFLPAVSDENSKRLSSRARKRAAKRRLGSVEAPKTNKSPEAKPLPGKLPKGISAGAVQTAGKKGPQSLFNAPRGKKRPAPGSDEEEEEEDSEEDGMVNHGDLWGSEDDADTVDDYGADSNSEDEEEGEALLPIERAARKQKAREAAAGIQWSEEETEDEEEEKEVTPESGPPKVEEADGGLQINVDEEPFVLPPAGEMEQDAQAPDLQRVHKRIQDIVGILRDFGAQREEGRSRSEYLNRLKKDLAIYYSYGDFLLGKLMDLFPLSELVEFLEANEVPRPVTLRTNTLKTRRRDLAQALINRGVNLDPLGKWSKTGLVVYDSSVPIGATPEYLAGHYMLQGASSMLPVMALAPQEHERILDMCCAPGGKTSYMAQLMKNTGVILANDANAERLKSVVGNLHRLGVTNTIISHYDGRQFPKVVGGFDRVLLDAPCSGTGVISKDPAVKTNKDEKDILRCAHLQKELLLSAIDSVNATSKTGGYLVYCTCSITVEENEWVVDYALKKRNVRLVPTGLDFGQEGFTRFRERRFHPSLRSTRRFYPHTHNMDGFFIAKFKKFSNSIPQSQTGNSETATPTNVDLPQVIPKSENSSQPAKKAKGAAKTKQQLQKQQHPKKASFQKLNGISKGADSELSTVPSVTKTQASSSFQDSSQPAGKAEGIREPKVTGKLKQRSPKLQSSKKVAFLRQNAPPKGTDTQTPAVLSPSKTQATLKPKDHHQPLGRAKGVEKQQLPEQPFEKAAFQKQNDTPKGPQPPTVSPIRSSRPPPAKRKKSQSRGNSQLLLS
Sequence of UniProt Q12769 (Q12769 whole entry, looked up): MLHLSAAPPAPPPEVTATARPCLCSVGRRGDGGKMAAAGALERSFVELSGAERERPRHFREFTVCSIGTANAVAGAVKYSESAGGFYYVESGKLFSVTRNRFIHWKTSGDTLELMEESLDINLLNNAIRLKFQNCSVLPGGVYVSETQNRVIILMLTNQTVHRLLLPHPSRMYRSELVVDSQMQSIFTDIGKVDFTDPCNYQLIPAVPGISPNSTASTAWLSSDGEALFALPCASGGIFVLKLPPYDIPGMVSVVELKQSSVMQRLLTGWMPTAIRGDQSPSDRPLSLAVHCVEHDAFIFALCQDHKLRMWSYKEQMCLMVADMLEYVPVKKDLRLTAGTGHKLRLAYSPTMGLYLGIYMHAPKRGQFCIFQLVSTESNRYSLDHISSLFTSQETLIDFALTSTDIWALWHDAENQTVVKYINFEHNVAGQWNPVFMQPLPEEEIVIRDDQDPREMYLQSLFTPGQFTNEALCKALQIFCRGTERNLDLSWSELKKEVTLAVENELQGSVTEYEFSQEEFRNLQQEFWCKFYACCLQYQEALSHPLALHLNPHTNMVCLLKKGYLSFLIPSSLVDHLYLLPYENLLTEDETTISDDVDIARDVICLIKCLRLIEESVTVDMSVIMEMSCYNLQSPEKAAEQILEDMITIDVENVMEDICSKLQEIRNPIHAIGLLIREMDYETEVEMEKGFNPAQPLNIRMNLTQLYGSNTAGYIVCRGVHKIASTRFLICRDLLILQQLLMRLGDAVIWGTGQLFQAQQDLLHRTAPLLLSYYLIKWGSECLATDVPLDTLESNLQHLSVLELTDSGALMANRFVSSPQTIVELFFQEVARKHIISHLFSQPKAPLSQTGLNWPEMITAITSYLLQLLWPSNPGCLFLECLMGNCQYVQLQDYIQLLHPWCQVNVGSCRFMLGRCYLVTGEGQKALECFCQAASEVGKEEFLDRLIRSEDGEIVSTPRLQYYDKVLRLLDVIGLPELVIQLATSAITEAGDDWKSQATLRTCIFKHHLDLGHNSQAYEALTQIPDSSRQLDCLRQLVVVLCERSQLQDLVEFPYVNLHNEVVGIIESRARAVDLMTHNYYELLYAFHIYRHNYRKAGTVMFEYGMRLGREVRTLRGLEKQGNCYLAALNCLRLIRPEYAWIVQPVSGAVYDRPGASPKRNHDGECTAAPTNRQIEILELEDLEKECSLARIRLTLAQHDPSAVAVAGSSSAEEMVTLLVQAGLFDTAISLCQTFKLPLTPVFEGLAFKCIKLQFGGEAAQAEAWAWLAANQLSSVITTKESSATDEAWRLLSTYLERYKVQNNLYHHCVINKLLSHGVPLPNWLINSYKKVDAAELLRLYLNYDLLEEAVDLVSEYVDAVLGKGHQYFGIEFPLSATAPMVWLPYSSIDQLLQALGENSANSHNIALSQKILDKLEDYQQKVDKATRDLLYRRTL
Sequence of UniProt Q9NZT2 (Q9NZT2 whole entry, looked up): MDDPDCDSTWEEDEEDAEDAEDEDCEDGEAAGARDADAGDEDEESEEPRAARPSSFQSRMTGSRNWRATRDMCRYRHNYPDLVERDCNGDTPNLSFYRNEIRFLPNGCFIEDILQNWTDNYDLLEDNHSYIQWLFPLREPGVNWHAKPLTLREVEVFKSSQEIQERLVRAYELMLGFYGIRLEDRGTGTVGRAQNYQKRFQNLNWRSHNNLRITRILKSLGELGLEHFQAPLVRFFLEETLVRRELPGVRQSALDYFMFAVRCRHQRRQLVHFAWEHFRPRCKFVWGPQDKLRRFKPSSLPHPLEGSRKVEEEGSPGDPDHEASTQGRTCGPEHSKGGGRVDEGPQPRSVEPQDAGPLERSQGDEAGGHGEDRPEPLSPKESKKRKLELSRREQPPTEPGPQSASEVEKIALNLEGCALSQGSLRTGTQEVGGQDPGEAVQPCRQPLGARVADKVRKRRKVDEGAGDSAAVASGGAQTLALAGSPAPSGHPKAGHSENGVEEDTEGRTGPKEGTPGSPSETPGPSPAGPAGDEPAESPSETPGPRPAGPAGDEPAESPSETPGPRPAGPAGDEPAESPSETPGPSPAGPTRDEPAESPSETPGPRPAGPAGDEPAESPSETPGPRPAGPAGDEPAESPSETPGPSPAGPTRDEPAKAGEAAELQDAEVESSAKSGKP
Sequence of UniProt Q8WVJ2 (Q8WVJ2 whole entry, looked up): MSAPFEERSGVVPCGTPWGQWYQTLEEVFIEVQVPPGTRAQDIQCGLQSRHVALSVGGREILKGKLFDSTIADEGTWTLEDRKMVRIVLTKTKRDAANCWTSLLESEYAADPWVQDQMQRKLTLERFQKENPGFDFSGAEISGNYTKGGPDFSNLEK
Sequence of UniProt P68402 (P68402 whole entry, looked up): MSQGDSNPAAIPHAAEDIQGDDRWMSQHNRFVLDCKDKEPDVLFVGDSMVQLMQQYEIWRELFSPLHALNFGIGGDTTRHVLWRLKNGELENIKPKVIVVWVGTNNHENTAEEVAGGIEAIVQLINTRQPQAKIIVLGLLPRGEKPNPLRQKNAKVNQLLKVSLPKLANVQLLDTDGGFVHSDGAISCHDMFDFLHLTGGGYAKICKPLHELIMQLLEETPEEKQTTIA
Sequence of UniProt O00483 (O00483 whole entry, looked up): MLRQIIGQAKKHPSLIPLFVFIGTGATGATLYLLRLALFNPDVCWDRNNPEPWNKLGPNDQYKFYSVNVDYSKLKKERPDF

log2 fold change, inactive:
NUDCD2 (UniProt Q8WVJ2) -0.042
NA, A0A096LPI6 0.042
NAP1L1 (UniProt P55209) 0.007
NCL (UniProt P19338) 0.022
NUP107 (UniProt P57740) -0.069
MRPL46 (UniProt Q9H2W6) 0.075
MRPS22 (UniProt P82650) -0.03
MSTO1 (UniProt Q9BUK6) 0.038
NOL11 (UniProt Q9H8H0) -0.031
NFYC (UniProt Q13952) 0.006
MTMR14 (UniProt Q8NCE2) 0.009
NISCH (UniProt Q9Y2I1) -0.252
NAPG (UniProt Q99747) -0.05
NDUFA4 (UniProt O00483) 0.09
NUMB (UniProt P49757) 0.009
MRPS18B (UniProt Q9Y676) -0.075
NUP85 (UniProt Q9BW27) -0.024
MTHFD1 (UniProt P11586) -0.011
NOSIP (UniProt Q9Y314) -0.129
NECTIN2 (UniProt Q92692) 0.018
NUP205 (UniProt Q92621) -0.036
NFATC2IP (UniProt Q8NCF5) 0.022
NRF1 isoform 4 (UniProt Q16656) -0.056
MRPS12 (UniProt O15235) -0.04
MON1B (UniProt Q7L1V2) -0.025
NEMP1 (UniProt O14524) 0.08
NDUFAF6 (UniProt Q330K2) -0.089
NFATC3 (UniProt Q12968) 0.065
MRPS15 (UniProt P82914) -0.084
NUP160 (UniProt Q12769) -0.01
NEU1 (UniProt Q99519) -0.04
OGFR (UniProt Q9NZT2) 0.018
NBN (UniProt O60934) -0.038
MYH10 isoform 3 (UniProt P35580) -0.025
MRPS24 (UniProt Q96EL2) -0.031
NOP2 isoform 4 (UniProt P46087) -0.098
NEDD4 isoform 4 (UniProt P46934) 0
NOLC1 isoform 2 (UniProt Q14978) -0.015
PAFAH1B2 (UniProt P68402) 0.018

compound: CCn1cc(-c2ccnc3[nH]c(-c4cccc(CN(C)C)c4)cc23)c(-c2ccc(NC(=O)N(C)C)cc2)n1; test: as above
In short: as §1

log2 fold change, inactive:
NUDCD2 (UniProt Q8WVJ2) 0.021
NA, A0A096LPI6 0.029
NAP1L1 (UniProt P55209) -0.008
NCL (UniProt P19338) 0.336
NUP107 (UniProt P57740) 0.169
MRPL46 (UniProt Q9H2W6) -0.04
MRPS22 (UniProt P82650) -0.068
MSTO1 (UniProt Q9BUK6) -0.119
NOL11 (UniProt Q9H8H0) -0.027
NFYC (UniProt Q13952) -0.015
MTMR14 (UniProt Q8NCE2) -0.056
NISCH (UniProt Q9Y2I1) -0.121
NAPG (UniProt Q99747) -0.076
NDUFA4 (UniProt O00483) 0.019
NUMB (UniProt P49757) -0.045
MRPS18B (UniProt Q9Y676) -0.021
NUP85 (UniProt Q9BW27) -0.01
MTHFD1 (UniProt P11586) -0.159
NOSIP (UniProt Q9Y314) -0.017
NECTIN2 (UniProt Q92692) -0.044
NUP205 (UniProt Q92621) -0.013
NFATC2IP (UniProt Q8NCF5) 0.038
NRF1 isoform 4 (UniProt Q16656) 0.035
MRPS12 (UniProt O15235) -0.072
MON1B (UniProt Q7L1V2) 0.013
NEMP1 (UniProt O14524) 0.018
NDUFAF6 (UniProt Q330K2) -0.059
NFATC3 (UniProt Q12968) -0.038
MRPS15 (UniProt P82914) -0.115
NUP160 (UniProt Q12769) 0.04
NEU1 (UniProt Q99519) 0.052
OGFR (UniProt Q9NZT2) -0.041
NBN (UniProt O60934) 0.002
MYH10 isoform 3 (UniProt P35580) -0.036
MRPS24 (UniProt Q96EL2) -0.095
NOP2 isoform 4 (UniProt P46087) 0.364
NEDD4 isoform 4 (UniProt P46934) -0.031
NOLC1 isoform 2 (UniProt Q14978) 0.047
PAFAH1B2 (UniProt P68402) -0.087
